Rango release inh: inhibition of RanGTP-driven Rango-importin beta dissociation; O95149+P62826; Biochemical FRET Rango-importin beta, RanGTP-induced dissociation; Potency, µM (titrated, usually from 46.1 µM); 340,000 compounds, 0.071% hits; also: nearly all actives have a fitted effect of over 45% in size
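Compounds sat 5 min at room temperature with 0.1 uM Rango biosensor plus 0.25 uM importin beta, then FRET pre-read. RanGTP-RCC1 (0.6 uM Ran, 2mM GTP, 0.2 uM RCC1) added for 45 min, and the CFP/YFP post-read measured blocked complex dissociation.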
Rango-impB inh: prevents formation of the Rango-importin beta complex | Q14974 | Rango CFP/YFP FRET sensor + importin beta, 45 min | Potency, µM (highest dose often 92.2 µM) | 340,000 compounds, 0.031% hits | AID 540263; also: nearly all actives have a fitted effect of over 15% in size
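FRET biosensor (snurportin 1 IBB flanked by EYFP and cerulean), 50 nM, with compound 5 min, then 0.125 microM importin beta in PBS, 1 mM DTT, 0.02% Tween-20, 0.1% BSA. CFP/YFP ratio read after 45 min at room temperature; pre-read flags interference.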
ALOX12 inh: blocks human arachidonate 12S-lipoxygenase; purified 12hLO, xylenol orange hydroperoxide absorbance; 580,000 compounds, 1.1% hits; Potency, µM (top dose mostly 108 µM), actives largely listed as inhibitors; active = well fitted curve in the direction sought with a large enough effect; inconclusive = small, poorly fitted or top-dose-only effect, or another doubt; inactive = no such curve, though single readings can be large; an effect the other way counts as inactive or inconclusive
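Hydroperoxide product was detected by ferrous iron/xylenol orange as the 573 to 405 nm absorbance ratio. Arachidonic acid at 40 uM (final) was turned over for 30 min at room temperature by 150 nM human 12hLO, pH 7.0 Hepes buffer, after 15 min compound preincubation.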
ClpP mod: qHTS Assay for Activators of ClpP | purified B. subtilis ClpP, FRET peptide cleavage, 20 min | Potency, µM (highest dose often 57.5 µM) | 340,000 compounds, 1.9% hits | AID 651965, 2013; active = well fitted falling curve with a large enough effect; inconclusive = small, poorly fitted or top-dose-only effect; inactive = no such curve, though single readings can be large or run the other way; also: the source files actives as falling curves though it sought activators and does not explain the sign; nearly all actives have a fitted effect of over 65% in size
Target sequence (P80244 whole entry, looked up): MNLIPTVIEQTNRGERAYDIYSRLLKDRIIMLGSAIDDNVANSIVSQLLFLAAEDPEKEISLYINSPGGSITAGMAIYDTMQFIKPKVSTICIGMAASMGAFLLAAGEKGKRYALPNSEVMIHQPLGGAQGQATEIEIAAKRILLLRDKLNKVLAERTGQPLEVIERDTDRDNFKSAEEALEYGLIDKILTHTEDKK
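ClpP 10 microg/mL final, pH 8 Tris/KCl buffer with BSA, glycerol, Tween-20; compound pinned in; FRET-FV substrate; RT 20 min; Ex320/Em430; ΔFRET vs ADEP 5.8 microM, DMSO, no enzyme.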
TDP1 block: blocks human tyrosyl-DNA phosphodiesterase 1; Q9NUW8; 350,000 compounds, 0.28% hits; Potency, µM (doses to about 130 µM), most hits filed as inhibitors; recombinant TDP1, AlphaScreen DNA substrate cleavage; active = well fitted curve in the direction sought with a large enough effect; inconclusive = small, poorly fitted or top-dose-only effect, or another doubt; inactive = no such curve, though single readings can be large; an effect the other way counts as inactive or inconclusive; also: nearly all actives have a fitted effect of over 40% in size
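Enzyme-compound mixtures sat 15 min at room temperature, followed by a 5 min reaction with 15 nM final substrate and 10 min with AlphaScreen beads. Recombinant human Tdp1 was used at 1 nM final.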
TSG101-PTAP inh: blocks PTAP/TSG101 interaction to inhibit HIV-1 budding; Q99816; Fluorescence polarization, FITC-PTAP peptide / Tsg101 binding; Potency, µM (top dose mostly 115 µM), most hits filed as inhibitors; 340,000 tested, under 10 active; AID 493005; active = well fitted inhibition curve with a large enough effect in the main read-out, with a control signal flat, not every such curve was filed as active; inconclusive = small, poorly fitted or top-dose-only effect, or effect the other way, or a change in a side signal; inactive = no such curve, though single readings can be large or run the other way
Target sequence (Q99816 whole entry, looked up): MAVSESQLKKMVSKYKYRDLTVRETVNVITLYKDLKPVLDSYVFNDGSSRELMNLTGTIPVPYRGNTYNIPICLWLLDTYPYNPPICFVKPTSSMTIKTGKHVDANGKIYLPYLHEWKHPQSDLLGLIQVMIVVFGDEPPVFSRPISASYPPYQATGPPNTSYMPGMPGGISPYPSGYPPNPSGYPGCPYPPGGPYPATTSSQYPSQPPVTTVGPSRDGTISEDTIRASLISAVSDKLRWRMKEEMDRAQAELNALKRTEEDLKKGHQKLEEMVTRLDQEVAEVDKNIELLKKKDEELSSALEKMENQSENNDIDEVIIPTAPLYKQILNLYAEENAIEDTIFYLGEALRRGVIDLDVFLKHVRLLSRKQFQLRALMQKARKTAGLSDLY
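Fluorescence anisotropy tracks displacement of a FITC-tagged PTAP peptide (50 nM) from the Tsg101 binding domain (10 uM), following a 20 min room-temperature incubation at pH 7.5.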
Hits are given with their value; - = inactive; ? = inconclusive; . = no result shown; ! = a repeat was not active; [ ] = another dose, or the depositor's remark. A selection: hits, their analogues and other compounds. The true share with any hit is near 2.4%. Unless noted, calls follow the shape of the full dose curve.

SMILES	Rango release inh	Rango-impB inh	ALOX12 inh	ClpP mod	TDP1 block	TSG101-PTAP inh
Cc1ccc(C(=O)N/N=C/c2ccc(N3CCOCC3)cc2)c(C)c1	-	-	-	.	-	-
O=c1c2c(nc3cc(-c4ccccc4Cl)[nH]n13)CCS2	-	?	40µM	.	-	-
CCCOc1ccc(C(C)=O)cc1CC(C(=O)OCC)C(=O)OCC	-	-	-	-	-	-
O=S(=O)(O)c1ccc2cc(N=Nc3cc(S(=O)(=O)O)c4cccnc4c3O)ccc2c1	.	.	-	.	.	.
CCOC(=O)c1nn(-c2ccc(C)cc2)c(=O)cc1OCC(=O)Nc1ccc(OC)cc1	-	-	?	8.9µM	45µM	-
O=C(O)c1ccc(CSc2nnc(-c3ccc(Cl)cc3)o2)cc1	-	-	-	-	.	-
COc1ccccc1COC(=O)N/C=C/c1ccco1	?	?	50µM	.	-	-
Cc1c(OCC(F)(F)F)ccnc1CSc1nc2ccccc2[nH]1	-	-	-	-	-	-
Cc1ccc(-c2nc3ccccc3o2)cc1NC(=S)NC(=O)c1cc2ccccc2o1	-	-	-	16µM	-	-
CSc1nc(NCC(C)O)c2c3c(sc2n1)CN(C)CC3 (configuration not stated)	?	?	-	-	.	-
COc1cc(OC)c(-c2nn3c(-c4ccco4)nnc3s2)cc1OC	-	-	-	28.2µM	-	-
COc1ccc(C2NC(=O)NC3=C2CCc2ccccc23)cc1 (configuration not stated)	-	?	.	15.8µM	-	-
O=C(/C=C/c1ccc(-c2cccc(Cl)c2)o1)c1cc(Cl)ccc1Cl	.	.	18µM	.	.	.
COc1ccc(-c2ccc([C@H]3[C@H]4C=CC[C@@H](C)[C@@H]4C(=O)N3Cc3ccccc3)c(F)c2)cc1	-	-	-	20µM	-	-
O=S(=O)(NCCc1noc(-c2ccncc2)n1)c1ccccc1	.	.	-	.	.	.
Cc1cc(C)n2nc(SCc3nnc(-c4ccccc4Br)o3)nc2n1	-	-	-	18µM	-	-
CC(C)CC1=C/C(=C/c2ccc(-c3ccccc3)o2)C(=O)O1	?	?	12.6µM	25.1µM	-	-
CC(C)CN1C(=O)CO[C@H](c2ccc(NC(=O)C3CCC3)cc2)[C@H]1CO	.	.	-	.	.	.
COc1ccc(-n2nc(C3CCN(C(=O)c4cccc(OC)c4)CC3)[nH]c2=O)cc1	.	.	-	.	.	.
O=c1cc(-c2ccncc2)oc2c(-c3ccccc3Oc3ccccc3)nccc12	.	.	32µM	.	.	.
O=C(NC(=S)Nc1ccc2c(c1)OCCO2)c1ccc(F)cc1Cl	-	-	-	-	-	-
COc1ccc(OC)c(C2CC(=O)N3CN(c4cccc(Cl)c4C)CSC3=C2C#N)c1 (configuration not stated)	?	?	11µM	-	-	-
COC(=O)C(c1ccccc1)(c1cn(C)c2ccccc12)C(Nc1ccccc1)c1ccccc1 (configuration not stated)	.	.	-	.	.	.
COc1ccc(C=C2CCc3ccccc3C2=O)cc1	.	.	-	-	.	.
CCCCn1c(-c2csnn2)nc2c1c(=O)[nH]c(=O)n2CCCC	.	.	-	.	.	.
SMILES	Rango release inh	Rango-impB inh	ALOX12 inh	ClpP mod	TDP1 block	TSG101-PTAP inh
COc1ccc(C2CCCN2Cc2cc(OC)c(OC)c(OC)c2)cc1 (configuration not stated)	.	.	-	.	.	.
O=C(O)/C=C/c1cccc(Cl)c1Cl	.	.	-	.	.	.
COc1ccc(CCC(=O)NNC(=O)c2cc(Cl)ccc2OC)cc1	-	-	-	.	-	-
CCOCCOC(=O)c1nc2ccccc2nc1Nc1cc(C)cc(C)c1	.	.	7.1µM	.	.	.
O=C(c1c[nH]c2ccc(S(=O)(=O)N3CCOCC3)cc2c1=O)N1CCCC1	-	-	-	7.9µM	-	-
COc1cc(CNc2ccccc2SC)cc(OC)c1OC	-	-	45µM	-	-	-
CC(C)NC(=O)/C(C#N)=C/c1ccc(C(=O)O)cc1	.	.	22µM	.	.	.
Cc1ccc(C2NC(=O)c3ccccc3N2)s1 (configuration not stated)	-	-	-	28µM	-	-
COc1ccc(OCc2nc3c4c(ncn3n2)-c2ccccc2CC42CCCC2)cc1	-	-	-	28µM	-	-
CC(=O)N1CCCCCCNC(=O)[C@@H]2CCC[C@@H]21	.	.	-	.	.	.
CCC(C)NC(=O)/C(=C/c1ccco1)c1ccccc1 (configuration not stated)	-	-	-	25.1µM	-	-
COc1c(Cl)cc(Cl)cc1/C=C(\C#N)c1nc2ccccc2[nH]1	.	.	-	20µM	-	.
O=C(NC1CCCCC1)c1cc(Nc2ccccc2)nc2ccccc12	.	.	-	-	-	.
O=c1cc(O)nc(-c2ccc(Cl)cc2)s1	?	?	45µM	.	-	-
Cc1ccccc1C(=O)N1CCC(c2nn(-c3ccc(Cl)cc3)c(=O)[nH]2)CC1	.	.	45µM	.	.	.
O=C(NN1C(=O)c2ccc3c4c(ccc(c24)C1=O)CC3)c1ccc(Br)cc1	-	-	-	12.6µM	-	-
Cc1ccc(C(=O)NC(=S)Nc2ccc(N3CCOCC3)cc2)c(C)c1	-	-	7.9µM	.	-	-
Cn1c(O)c(N=Nc2ccc(F)cc2)c2ccccc21	-	?	17.8µM	.	-	?
CNC(=S)NN(c1ccccc1)c1ccccc1	-	-	-	-	-	-
CSc1c(C#N)c(N)c(C#N)c2c1COC(C)(C)C2	-	-	-	14.1µM	-	-
Nc1ccc2nc(-c3ccc(N)c(Cl)c3)[nH]c2c1	-	?	-	3.5µM	.	-
Cc1ccc(NC(=O)CN(C)S(=O)(=O)c2ccc3c(c2)n(C)c(=O)c(=O)n3C)c(C)c1	-	-	-	32µM!	-	-
COCCN(CCOC)Cc1cc(=O)oc2ccccc12	.	.	18µM	-	.	.
O=c1c2ccccc2nc2sc(Nc3ccc(F)cc3)nn12	-	-	?	.	56µM	-
Cc1ccccc1N1CCN(CCC(=O)Nc2ccc(F)cc2)CC1	-	-	18µM	-	.	-
CCN(CC)CCNC(=O)c1ccc(NC(=O)Cc2cccc(C(F)(F)F)c2)cc1	.	.	45µM	.	.	.
Cc1ccc(C2=NOC(=O)/C2=C\C=C\c2ccccc2)cc1	-	-	1.1µM	32µM	-	-
Cc1ccsc1C(=O)N1CCC(n2cc(-c3nc(-c4ccccc4)no3)nn2)C1 (configuration not stated)	.	.	-	.	.	.
N#C/C(=C\C1CC=CCC1)c1nc2ccccc2[nH]1 (configuration not stated)	-	-	?	32µM	-	-

Screening results from PubChem.
